# HIV RNase H inh-1 = inhibitors of HIV-1 reverse transcriptase RNase H. P04585. RT-RNase H RNA/DNA duplex cleavage, fluorescence. inhibition, % at 10 µM. 65,000 tested, 1.9% active; in the data active = inhibition above about 50%
# HIV RNase H inh-2 = confirmation of HIV-1 reverse transcriptase RNase H inhibitors | Recombinant RT RNase H, fluorescent RNA/DNA duplex cleavage | inhibition, % at 10 µM | AID 651 | shares compounds with HIV RNase H inh-1 | 1,000 tested, 39% active; in the data active = inhibition above about 48%
# * = called active by the depositor. Many of the other results were omitted from the sample, so hits are more common in it than they were.
SMILES,HIV RNase H inh-1,others
Cn1c(=O)n(C)c2cc(/C=N/n3cnnc3)ccc21,59*,HIV RNase H inh-2=0
CCN(CC)CCCNC(=O)c1cn(CCOC)c(=O)c2c1c1ccccc1n2C,8,
CC1=C(C)NC(=S)SC1,55*,HIV RNase H inh-2=5
CCS(=O)(=O)N1CCCC(C(=O)NC2CCC(C)CC2)C1 (centres undefined),-31,
NC(=O)c1ccccc1NS(=O)(=O)Cc1ccccc1,8,
Cc1cccc(C)c1OCC(=O)Nc1cccc(-c2nnc(-c3ccccc3)o2)c1,2,
CCOC(=O)C1=C(C)NC(=O)NC1c1ccc2c(c1)OCCO2 (centres undefined),-17,
O=C(O)CCc1cc(I)c(Oc2ccc(O)c(I)c2)c(I)c1,-51,
O=C(NC1CCCc2ccccc21)C1CCN(c2c(N3CCCC3)c(=O)c2=O)CC1 (centres undefined),-3,
O=C(CN1CCN(c2ccccn2)CC1)N(c1ccccc1)c1ccc2ccccc2c1,2,
COc1cccc(/C(O)=C2/C(=O)C(=O)N(CCCN(C)C)C2c2cccc(Cl)c2)c1 (centres undefined),-7,
CCOC(=O)Nc1sc2c(c1C(=O)OCC)CCC2,-20,
O=C(NCCC1=CCCCC1)C1CCN(S(=O)(=O)c2cccc3cccnc23)CC1,0,
COc1cc(C#CC#CCN2CCCCC2)ccc1O,2,
Cc1ccc(C2C(C#N)=C(N)Oc3nc(-c4ccccc4)[nH]c32)o1 (centres undefined),-8,
Cc1ccc2c(c1)N(C(C)C(=O)NCCc1ccccc1)C(=O)CO2 (centres undefined),0,
CCOC(=O)c1c(NC(=O)c2ccc(-n3cnnn3)cc2)sc2c1CCCC2,86*,HIV RNase H inh-2=96*

# Screening results as filed in PubChem BioAssay.
